Screens from PubChem.
Hits are enriched below; roughly 2.2% of the tested compounds scored in any of these assays.
HIF activator – HIF pathway transcriptional activation; 300,000 compounds, 0.32% hits; activation, % at 7.5 µM (by protocol); U2OS HRE-luciferase reporter, luminescence; normalized: DMSO 0%, desferrioxamine 100%;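 active = mean activation of at least 10% of the iron chelator positive control signal, with at least half of replicates also reaching 10%; inconclusive = mean and replicate majority disagree about reaching 10%; inactive = mean and most replicates under 10%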
CHT PAM – allosterically activates the human high affinity choline transporter | Q9GZV3 | 310,000 compounds, 0.49% hits | B-score at 10 µM | CHT-expressing cells, membrane potential dye, choline EC20; active compounds read high; LV-AA mutant CHT in HEK293 cells;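 active = initial fluorescence not abnormally high and integrated response B-score, plate-corrected, over 3 SD above library mean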
Target sequence (Q9GZV3 whole entry, looked up): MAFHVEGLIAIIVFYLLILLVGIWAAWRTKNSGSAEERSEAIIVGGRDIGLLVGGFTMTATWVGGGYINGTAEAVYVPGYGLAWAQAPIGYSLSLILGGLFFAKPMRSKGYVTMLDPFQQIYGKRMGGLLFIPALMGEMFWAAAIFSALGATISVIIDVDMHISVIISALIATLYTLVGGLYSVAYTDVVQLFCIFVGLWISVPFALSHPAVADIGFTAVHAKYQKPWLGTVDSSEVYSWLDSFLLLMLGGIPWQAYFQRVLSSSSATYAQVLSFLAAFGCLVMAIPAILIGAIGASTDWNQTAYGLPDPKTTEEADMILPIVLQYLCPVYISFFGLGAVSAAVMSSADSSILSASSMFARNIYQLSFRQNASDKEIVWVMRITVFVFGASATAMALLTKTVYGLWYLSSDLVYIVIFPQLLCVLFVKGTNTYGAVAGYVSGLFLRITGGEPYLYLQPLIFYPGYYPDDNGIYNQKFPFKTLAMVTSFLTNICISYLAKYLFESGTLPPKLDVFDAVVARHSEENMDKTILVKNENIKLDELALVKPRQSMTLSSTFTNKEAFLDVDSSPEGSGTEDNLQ
CHT inh – inhibits the human high affinity choline transporter | Q9GZV3 | CHT-expressing cells, membrane potential dye, choline response; active compounds read low | B-score at 10 µM | 310,000 compounds, 0.86% hits | AID 488975;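 active = B-score over 3 SD under the library average, and starting fluorescence ratio not unusually high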;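 note: choline stimulus applied at its EC90 after an EC20 pre-addition; B-score computed on integrated fluorescence ratio after choline addition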
Platelet DG rel – platelet dense granule release activity; human platelet-rich plasma, SFLLRN dense granule ATP release, luminescence; 300,000 compounds, 0.22% hits; inhibition, %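 (compounds screened at 7.5 µM in platelet-rich plasma)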;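 active = mean replicate score, as percent of positive control, at or above 50; inconclusive = mean below 50 but at least one replicate at or above 50; inactive = mean and every replicate below 50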
VLA-4 inh – inhibition in a human VLA-4 binding assay; VLA-4 expressing cells, ligand binding flow cytometry; inhibition, % (about 7 µM as worked out from the volumes in the protocol); 330,000 compounds, 0.2% hits; in the data active = inhibition above about 50%
AI-2 QS mod – modulators of Vibrio harveyi AI-2 quorum sensing system | Vibrio harveyi JMH597 AI-2 luminescence/OD600 ratio, 9 h; active compounds read low; strain lacks LuxN and CqsS sensors; 0 = neutral-control median | activity change, % at 7.5 µM | 300,000 compounds, 0.4% hits | AID 2094; in the data active = activity change below about -75%, passing the limit was not always enough; inconclusive = no clear call, values can overlap the other calls;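 note: luminescence divided by OD600 gain over 9 h not by final OD600 alone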
A number is an active result; 0 = inactive; ? = inconclusive; - = not tested or not shown.

SMILES	HIF activator	CHT PAM	CHT inh	Platelet DG rel	VLA-4 inh	AI-2 QS mod
CCNC(=S)NNC(=O)c1ccccn1	0	0	0	0	0	0
C[C@@H]1CCCCCCCCC(=O)OCCN(C(=O)OC(C)(C)C)[C@H](C)CCCCCCCCC(=O)OCCN(C(=O)OC(C)(C)C)[C@H](C)CCCCCCCCC(=O)OCCN1C(=O)OC(C)(C)C	-	-	-	-	0	-
Cc1nc2sccn2c(=O)c1S(=O)(=O)NCC(C)c1ccccc1 (centres undefined)	0	0	0	58	0	0
O=C(N/N=C\c1cc(Cl)ccc1O)c1ccc(S(=O)(=O)N2CCCCC2)cc1	45	0	0	0	0	0
Oc1c(Br)cc(Br)cc1/C=N/c1nccs1	-	-	-	-	0	-
Oc1ccc(/C=N/Nc2cccc(Cl)n2)c(O)c1	0	0	0	50.3	0	0
CC(=O)Nc1ccc(S(=O)(=O)Nc2ccc(S(=O)(=O)Nc3nccs3)cc2)cc1	23	0	0	0	0	0
CC(=O)c1c(C)[nH]c(C(=O)COC(=O)c2ccc(Cl)nc2)c1C	-	-	-	-	0	-
Cc1ccc(S(=O)(=O)N2CCCCC2C(=O)N(C)c2ccccc2)cc1 (centres undefined)	0	0	0	0	0	0
COC(=O)C(Cc1ccc(O)cc1)NC(=O)CCc1nc2ccccc2s1 (centres undefined)	0	0	0	0	0	0
COc1ccc(-n2c(-c3ccc(Cl)cc3)c[nH]c2=S)cc1	0	0	0	0	0	0
C[n+]1cc(C(=O)N2CCCCC2)ccc1/C=C/c1c[nH]c2ccccc12	0	0	0	0	0	0
CC1CCc2c(sc3ncnc(SCC(=O)Nc4ccc(C(=O)O)cc4)c23)C1 (centres undefined)	0	0	0	0	0	0
CCN(CC)CCCn1c2c(c(SCC(=O)Nc3nc(C)cs3)nc1=O)CCC2	0	0	0	-	0	0
CCn1c(SCC(=O)Nc2nncs2)nnc1-c1ccco1	33.9	0	0	0	0	0
COc1ccc2c(c1)C(SCC(=O)NCCc1ccccc1)CC(C)(C)O2 (centres undefined)	0	0	-6.4	0	0	0
CC(C)C(=O)Nc1ccccc1-c1nc2ccccc2[nH]c1=O	0	0	0	0	0	0
Cc1ccc(N2C(=O)C3C(C2=O)C2C=CC3C23CC3)c([N+](=O)[O-])c1 (centres undefined)	0	0	0	0	0	0
N/C(=N\OC(=O)C1CC1)c1ccc([N+](=O)[O-])s1	0	0	0	0	0	-88
CCCCNC(=O)c1ccc(N2CCOCC2)c(NS(=O)(=O)c2ccc(OC)cc2)c1	0	0	0	0	0	0
O=C1C=CC(=O)N1c1cccc(-c2ccccc2)c1	0	0	0	0	0	-212
CCCCn1c(N)c(N(CCOC)C(=O)C2CC(=O)N(c3ccc(CC)cc3)C2)c(=O)[nH]c1=O (centres undefined)	-	-	-	-	0	-
COc1ccc(NC(=O)CCCc2nnc3n(C)c(=O)c4sccc4n23)cc1	0	0	0	0	0	0
COc1ccc(S(=O)(=O)N2CCOC2CNC(=O)C(=O)NCc2ccc3c(c2)OCO3)cc1OC (centres undefined)	219	0	0	0	0	0
Cc1ccc(C)c(Nc2cc(C)nc3ccccc23)c1	0	0	0	0	0	0
SMILES	HIF activator	CHT PAM	CHT inh	Platelet DG rel	VLA-4 inh	AI-2 QS mod
O=C(CN1CCN(C(=O)C2CCCO2)CC1)Nc1ccc(Br)cc1 (centres undefined)	0	0	0	0	0	0
Cc1ccc(S(=O)(=O)CCC(=O)c2ccc(O)cc2O)cc1	0	0	-5.2	0	0	-
COc1cccc(/C=N/Nc2ncccc2[N+](=O)[O-])c1OC	0	0	0	81.9	0	0
CCN(CC)CCSc1nc2ccccc2c(=S)n1-c1ccccc1	0	6.6	0	0	0	0
Cc1ccc(CSc2nnc(CCCCCNC(=O)OC(C)(C)C)o2)cc1	14	0	0	0	0	0
O=C(O)/C=C/c1cccc(NC(=O)c2ccccc2)c1	0	0	0	64	0	0
O=C(N/N=C/c1ccc(Cl)c([N+](=O)[O-])c1)c1cc(-c2ccc3c4c(cccc24)CC3)n[nH]1	0	0	0	52	0	0
Cc1csc(=O)n1CCC(=O)OCC(=O)Nc1cccc(C#N)c1	0	0	0	0	0	0
O=C(NNC(=S)Nc1ccc(Cl)c(Cl)c1)c1ccccn1	60	0	0	0	0	?
C(C#CCCCCCCCCC[n+]1ccccc1)#CCCCCCCCCC[n+]1ccccc1	0	7.65	0	0	0	0
O=C(Nc1ccc(Cl)cc1)C1C2CCCCC21 (centres undefined)	0	0	0	0	0	0
CCc1cnccc1CCC(=O)Nc1ccccc1C	429.9	0	0	0	0	0
COc1cccc2c1O/C(=N\O)C(C(=O)Nc1ccc(C)cc1)C2 (centres undefined)	0	0	0	0	0	-89
O=S(=O)(c1ccc(Cl)nc1)N1CCCCC1	0	0	0	0	0	0
O=C(NCCCN1CCOCC1)c1ccc(Cl)c([N+](=O)[O-])c1	0	0	0	0	0	0
O=C(O)c1ccc(N/N=C/c2c(F)cccc2Cl)cc1	0	0	0	0	0	-79
Fc1ccc(OCc2nc(-c3cccs3)no2)cc1	0	0	0	0	0	0
Cc1ccc(S(=O)(=O)NCCC(=O)OCC(=O)NC(=O)c2cccn2C)cc1	0	0	0	61	0	0
COc1ccc(-c2nc(C#N)c(NCCc3ccccc3)o2)cc1	0	0	0	0	0	0
CCOC(=O)N/N=C(/C)c1ccc([N+](=O)[O-])o1	0	0	0	0	0	-88
Cc1nc(OCC(=O)c2ccc(Cl)cc2)c(C#N)c2c1COC(C)(C)C2	0	0	0	0	0	0
COc1ccc(-n2ncc3c(N4CCN(Cc5ccccc5)CC4)ncnc32)cc1	0	0	0	0	0	0
CCc1ccc(C(=O)COC(=O)CNC(=O)c2ccco2)cc1	0	0	0	51	0	0
CC(C)(C)C(=O)O/N=C(\N)c1ccc([N+](=O)[O-])s1	0	0	0	0	0	-84
CCNC(=S)NNC(=O)c1cc(-c2ccc(OC)cc2)nc2ccccc12	0	0	0	111	0	0
O=C(CN1C(=O)c2cccc3cccc1c23)Nc1ccc(S(=O)(=O)N2CCOCC2)cc1	0	0	0	0	0	-96
O=C(O)CCC(=O)NNc1ncnc2ccccc12	0	0	0	0	49.6	0
COC(=O)CCCC(=O)N1CCCC(C(=O)c2ccc(OC)cc2C)C1 (centres undefined)	0	0	0	0	0	0
Cc1nc(S/C(C(=O)O)=C2/C(=O)Nc3ccccc32)n[nH]1	0	0	0	61	0	0
